Reference: PubChem BioAssay (Tox21)
Results filed as inconclusive are left out. Unmarked numbers belong to inactive results. Calls follow the shape of the full dose curve.
% is scaled to controls: 0 for no effect and ±100 for the full control effect.

Assay: qHTS assay to identify small molecule agonists of H2AX - cell viability counter screen (AID 1224847); also: top concentration of the series differs between compounds; nearly all actives have a fitted effect of over 30% in size
Settings: CHO-K1 viability, CellTiter-Glo luminescence, 3 h; series mostly up to 154 µM; activity change, negative = cytotoxicity: at the top concentration
From the text: National Center for Advancing Translational Sciences [NCATS]
NIH Chemical Genomics Center [NCGC]
U.S. Environmental Protection Agency [EPA]
National Institutes of Environmental Health Sciences [NIEHS]
National Toxicology Program [NTP]
U.S. Food and Drug Administration [FDA]
HTRF phospho-H2AX (Ser139) assay (Cisbio Bioassays, US) enables the quantitative detection of the histone variant H2AX when phosphorylated on serine 139. When double-stranded DNA breaks, either by ionizing radiation or endogenous physiological processes, H2AX becomes phosphorylated at Ser139. This phospho-Ser139 serves as a sensitive biomarker for the detection of such breaks, localizing the site of DNA repair. So, HTRF phospho-H2AX Ser139 is a pertinent assay to study genome stability, the cell cycle, DNA repair, and it serves as a biomarker for cancer, and to understand aging. Wild type CHO-K1 cells were used to identify the inducers of Phospho-H2AX Ser 139 from the Tox21 compound collections. Also cytotoxicity of the Tox21 10K compound library against the CHO-K1 cell line was tested by measuring the cell viability using CellTiter-Glo assay (Promega, Madison, WI).
Tox21 Assay Protocol Summary:
The CHO-K1 cells suspended in culture medium containing 10% FBS were dispensed at 1000 cells/ 3 ul/well in 1536-well white wall/solid bottom plates (Greiner Bio-One North America, NC) using a Multidrop Combi (Thermo Fisher Scientific Inc., Waltham, MA). After the assay plates were incubated at 37C overnight, 23 nl of compounds at 15 concentrations (from 5-48 columns) or positive control (from 1 to 4 columns) were transferred to the assay plates using a Pintool station (Wako, San Diego, CA) into each well resulting in a final DMSO concentration of 0.76%. After 3hr incubation at 37C, 3 uL/well CellTiter-Glo luminescent cell viability reagent (Promega Corporation, Madison, WI) was added using a Flying Reagent Dispenser (FRD) (Aurora Discovery, CA). After incubation at room temperature for 30 min, the luminescence intensity was read using a ViewLux plate reader (PerkinElmer, Waltham, MA).
In the case of `[Ca+2]`, the “activity change, negative = cytotoxicity” value is reported as -0.802%.
For `NC(=O)N1c2ccccc2CC(=O)c2ccccc21`, the “activity change, negative = cytotoxicity” value was -0.516% [at 70.9 µM].
`CCN[C@@H]1C[C@H](N)[C@@H](OC2OC(CN)=CCC2N)[C@H](O)[C@H]1O[C@H]1OC[C@](C)(O)[C@H](NC)[C@H]1O` (stereo not given in full) gave an activity change, negative = cytotoxicity of 4.57% [at 0.582 µM].
In the case of `N[C@@H](CCC(=O)O)C(=O)O`, the “activity change, negative = cytotoxicity” value is reported as -0.0176%.
Work on `CCCCCCCCCCOc1cc2c(=O)c(C(=O)OCC)c[nH]c2cc1OCC` yielded an activity change, negative = cytotoxicity of 1.5% [at 14 µM].
For `CCCCc1nc(Cl)c(CO)n1Cc1ccc(-c2ccccc2-c2nn[nH]n2)cc1`, the “activity change, negative = cytotoxicity” value was 0.0984% [at 70.9 µM].
In the case of `CC(=O)O[C@@]12CO[C@@H]1C[C@H](O)[C@@]1(C)C(=O)[C@H](O)C3=C(C)[C@@H](OC(=O)[C@H](O)[C@@H](NC(=O)OC(C)(C)C)c4ccccc4)C[C@@](O)([C@@H](OC(=O)c4ccccc4)[C@H]21)C3(C)C`, the “activity change, negative = cytotoxicity” value is reported as 2% [at 70.9 µM].
For `c1ccc2sc(SN3CCOCC3)nc2c1`, the “activity change, negative = cytotoxicity” value was 0.0684% [at 70.9 µM].
For `CC/C=C\CCOC(C)OCC` (stereo not given), the “activity change, negative = cytotoxicity” value was -1.98% [at 70.9 µM].
With `NC(=O)N[C@@H](CCC(=O)O)C(=O)O` the “activity change, negative = cytotoxicity” value was 0.325% [at 70.9 µM].
With `CC1=NS(=O)(=O)c2cc(Cl)ccc2N1` the “activity change, negative = cytotoxicity” value was -0.972% [at 70.9 µM].
In the case of `O=Cc1cccc(Br)c1`, the “activity change, negative = cytotoxicity” value is reported as 0.244%.
For `CCC(C(=O)NC(=O)NC(C)=O)c1ccccc1` (stereo not given), the “activity change, negative = cytotoxicity” value was 1.82% [at 70.9 µM].
For `Clc1cc(Cl)c(Cl)nc1Cl`, the “activity change, negative = cytotoxicity” value was -0.389%.
In the case of `CC(COc1ccccc1)NN` (stereo not given), the “activity change, negative = cytotoxicity” value is reported as 0.919% [at 70.9 µM].
In the case of `O=C(O)CNC(=O)c1ccccc1`, the “activity change, negative = cytotoxicity” value is reported as 1.33% [at 70.9 µM].
In the case of `CCCCCCCCCCCCCCC(=O)O`, the “activity change, negative = cytotoxicity” value is reported as 0.406%.
For `CC[N+](CC)(CC)CCOc1cccc(OCC[N+](CC)(CC)CC)c1OCC[N+](CC)(CC)CC`, the “activity change, negative = cytotoxicity” value was -2.29% [at 70.9 µM].
For `Clc1cc(Cl)cc(Cl)c1`, the “activity change, negative = cytotoxicity” value was 0.957%.
In the case of `CCCCCC(=O)OCCc1ccccc1`, the “activity change, negative = cytotoxicity” value is reported as 1.08%.
With `CC1OC1C1CCC2(C)OC2C1` (stereo not given) the “activity change, negative = cytotoxicity” value was 0.306%.
With `Nc1ccccn1` the “activity change, negative = cytotoxicity” value was -0.743%.
For `CCCCCCCC1CCCC1=O` (stereo not given), the “activity change, negative = cytotoxicity” value was 2.36%.
In the case of `O=S(=O)(O)c1cccc2ccccc12`, the “activity change, negative = cytotoxicity” value is reported as -1.22%.
With `CC(C)(C)C(=O)Oc1ccc(S(=O)(=O)Nc2ccccc2C(=O)NCC(=O)O)cc1` the “activity change, negative = cytotoxicity” value was 3.61% [at 70.9 µM].
With `C=CN1CCCCCC1=O` the “activity change, negative = cytotoxicity” value was 3.09%.
With `CCN(Cc1ccccc1)c1ccccc1` the “activity change, negative = cytotoxicity” value was -6.19%.
`Cc1cc(C)c(N=Nc2c(O)c(S(=O)(=O)O)cc3cc(S(=O)(=O)O)ccc23)cc1C` gave an activity change, negative = cytotoxicity of -10.4% [at 14 µM].
In the case of `C[C@@H]1C[C@H]2[C@@H]3C[C@H](F)C4=CC(=O)C(Cl)=C[C@]4(C)[C@@]3(F)[C@@H](O)C[C@]2(C)[C@@]1(O)C(=O)CO`, the “activity change, negative = cytotoxicity” value is reported as 0.184% [at 70.9 µM].
In the case of `CC(C)C[C@@H](N)C(=O)O`, the activity change, negative = cytotoxicity is reported as -4.41% [at 31.6 µM].
For `Nc1ccncc1N`, the “activity change, negative = cytotoxicity” value was -0.431% [at 70.9 µM].
For `Cc1nc(C2CCCCC2)c(-c2ccc(S(N)(=O)=O)c(F)c2)o1`, the “activity change, negative = cytotoxicity” value was -1.05% [at 70.9 µM].
In the case of `CCCCCCC1CCC(=O)O1` (stereo not given), the “activity change, negative = cytotoxicity” value is reported as 0.791%.
For `CC[C@H]1OC(=O)[C@H](C)[C@@H](O[C@H]2C[C@@](C)(OC)[C@@H](O)[C@H](C)O2)[C@H](C)[C@@H](O[C@@H]2O[C@H](C)C[C@H](N(C)C)[C@H]2O)[C@](C)(OC)C[C@@H](C)C(=O)[C@H](C)[C@@H](O)[C@]1(C)O`, the “activity change, negative = cytotoxicity” value was -0.612%.
For `CC(CO)(CO)[N+](=O)[O-]`, the “activity change, negative = cytotoxicity” value was 0.937%.
With `O=[N+]([O-])c1cncn1CCN1CCOCC1` the “activity change, negative = cytotoxicity” value was -0.202% [at 70.9 µM].
For `CCCC(=O)O[C@]1(C(=O)CC)CC[C@H]2[C@@H]3CCC4=CC(=O)CC[C@]4(C)[C@H]3[C@@H](O)C[C@@]21C`, the “activity change, negative = cytotoxicity” value was -3.58% [at 70.9 µM].
In the case of `CC(=O)NC(=O)c1ccccc1O`, the “activity change, negative = cytotoxicity” value is reported as 0.513% [at 70.9 µM].
In the case of `CC(=O)OCC(=O)[C@@]1(O)[C@H](C)C[C@H]2[C@@H]3CCC4=CC(=O)C=C[C@]4(C)[C@@]3(F)[C@@H](O)C[C@@]21C`, the “activity change, negative = cytotoxicity” value is reported as 0.899% [at 70.9 µM].
With `NC(=O)NC1N=C([O][Al])NC1=O` (stereo not given) the “activity change, negative = cytotoxicity” value was -0.659% [at 70.9 µM].
